Laboratory results: PubChem BioAssay AID493201 (National Center for Advancing Translational Sciences (NCATS), 2011)
Results filed as inconclusive are left out. Values without a mark were called inactive. The source made the active and inactive calls. Calls come from the whole dose curve; as a rule, active = well fitted activation curve with a large enough effect; inconclusive = small, poorly fitted or top-dose-only effect; inactive = no such curve, though single readings can be large or run the other way.

Test: qHTS Assay for Identifying a Potential Treatment of Ataxia-Telangiectasia: Secondary assay (no NCS) hit validation;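 note: phosphorylated KAP1 signal as a proxy for ATM-like kinase activity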; for activation: 0% is about no effect
Settings: A-T patient fibroblasts, AlphaLISA, no DNA damage added, 90 min; series mostly up to 76.9 µM; activation: at the top concentration
Text: NIH Chemical Genomics Center [NCGC]
NIH Molecular Libraries Probe Centers Network [MLPCN]
Assay Submitter (PI): Wei Zheng and Yosef Shiloh
Ataxia-telangiectasia (A-T) is a devastating and progressive disease for which, there is no cure. Although A-T is a multisystem disease, it is stereotyped characterized by its neurological symptoms such as truncal ataxia, due to cerebellar cortical degeneration of the Purkinje and granule cells. Other symptoms of A-T are telangiectasias (dilated blood vessels), primary immunodeficiency, marked sensitivity to ionizing radiation (IR), chromosomal instability and predisposition to cancer.
The underlying genetic cause of A-T is null mutations in the ATM (A-T mutated) gene. ATM is a nuclear serine/threonine kinase that functions as a master regulator of the cellular responses to double strand breaks (DSBs) in the DNA. Upon activation by DSBs, ATM phosphorylates a plethora of downstream targets, including KAP-1 on […]. KAP-1 phosphorylation occurs shortly in response to DSBs and mediates global chromatin relaxation, which facilitates DSB repair. To screen for small molecules that will compensate for the loss of ATM in cells derived from A-T patients, we monitored KAP-1 phosphorylation as a readout for ATM-like activity using an AlphaLISA assay. This secondary assay omits NCS, which creates double-stranded DNA breaks.
Step,Parameter,Value,Description
1. Cell Plating, 3 ul, 500 cells/well in OPTI-MEM, 1% FBS, 1% Pen/Strep
3. Library compounds, 23 nl, 76.7 - 0.61uM dilution series final concentration
4. Incubation, 60 min, 37C, 5% CO2, 95% humidity
6. Incubation, 30 min, 37C, 5% CO2, 95% humidity
7. Reagent, 1 ul, Premixed detection reagents and lysis buffer
8. Reagent, 1 ul, 0.6% Antifoam A
9. Incubation, 6 hr, 25C, 95% humidity
10. Readout, EnVision, EnVision plate reader. AlphaScreen 1536-well protocol
Cells were plated using medium-binding white solid-bottom tissue culture treated Kalypsys plates. Multidrop dispense of 3 uL of F2112 (hTERT immortalized A-T patient fibroblast cells). Detection reagent and lysis buffer was 3.75nM Rab-a-pKAP1 antibody bound to 75 ng/ul AlphaScreen SA donor bead, 3.75 nM Biot-M-a-KAP1 antibody bound to AlphaLISA protein A acceptor bead, 0.5x protease inhibitor cocktail and 0.25x PerkinElmer lysis buffer. EnVision protocol for 1536-well AlphaScreen read (30ms excitation, 100ms read), about 10 min/plate.
Potency is the fitted concentration of half-maximal effect.

Row | Compound | activation [%] | Potency
1 | Cc1ccc(NC(=O)NC(=O)N(C(C)C)S(C)(=O)=O)nc1 | 11.3 | –
2 | COc1ccc(Cl)cc1NC(=O)C[n+]1cccc(C)c1 | -2.15 | –
3 | COc1ccccc1-n1c(SCC(N)=O)nc2sc3c(c2c1=O)CCC3 | -2.61 | –
4 | NC(=O)c1cc2ccccc2o/c1=N/NC(=O)c1cccc(F)c1 | -4.35 | –
5 | Cc1ccccc1S(=O)(=O)Oc1ccc2ccc(O)cc2c1 | -2.15 | –
6 | C/C=C\C=C/C(=O)Nc1cccc(C2=NOC3(C2)C[C@@H](C(N)=O)N(C(=O)COc2ccc(Cl)cc2)C3)c1 (stereo not given in full) | -5.08 | –
7 | O=C(N/N=C/c1cccc2ccccc12)c1cccnc1 | 0 | –
8 | Cc1nn(C)c(Cl)c1CN1CCN(C2CCCC2)C(CCO)C1 (stereo not given) | -1.74 | –
9 | O=C1C(Cl)=C(Nc2ccc3cn[nH]c3c2)C(=O)c2ccccc21 | – | 1.3 µM (active)
10 | O=C(NCc1ccccc1)c1cccnc1Sc1ccccc1 | 0.87 | –
11 | N#CCN1C(=O)C(=O)N(Cc2cccc(Cl)c2)C1=O | 29.7 | –
12 | CC(Oc1ccccc1)C(=O)Nc1cccc(NC(=O)c2ccco2)c1 (stereo not given) | 18.3 | –
13 | O=C(c1ccc(F)cc1)c1ccc(N2CCCCC2)cc1 | -6.96 | –
14 | O=C(c1ccc(F)cc1)N1CCC(c2ccccc2)C1 (stereo not given) | -9.68 | –
15 | COc1cccc(CNCc2ccc(OC)c3ccccc23)c1OC | -18.3 | –
16 | COc1cc(CCC(=O)OCC(=O)N2CCc3ccccc32)cc(OC)c1OC | -4.35 | –
17 | O=C(O)c1ccc(-c2nc3ccccc3s2)o1 | 12.2 | –
18 | Oc1ccc(-c2nccc(-c3ccc(F)cc3)n2)cc1 | – | 5.82 µM (active)
19 | COc1ccc(CCn2c(S)nc3ccccc3c2=O)cc1 | – | 41.2 µM (active)
20 | COc1ccc(-c2csc(-c3ccc(O)cc3)n2)cc1 | -2.15 | –

Row | Compound | activation [%] | Potency
21 | CC(O)[C@H]1CNC(=O)C(=O)N1CC1(c2ccccc2)CC1 (stereo not given in full) | -4.3 | –
22 | CCOC(=O)c1c(CSc2ccsc2)n(C)c2cc(Br)c(O)c(CN(C)C)c12 | – | 26 µM (active)
23 | Cc1cc(C)n2nc(C(=O)OCCOc3ccc(F)cc3)nc2n1 | – | 58.2 µM (active)
24 | COc1cccc(OCCc2c(C)n[nH]c2C)c1 | -8.6 | –
25 | O=C(O)CCCC(=O)N1N=C(c2ccccc2)CC1c1cccs1 (stereo not given) | 0 | –
26 | Cc1ccc2c(c1)C(=O)CC(O)(C(F)(F)F)O2 (stereo not given) | -4.3 | –
27 | O=C(/C(=C/c1ccc(Cl)cc1)c1nc2ccccc2[nH]1)c1cccs1 | -1.08 | –
28 | O=C(O)c1nccnc1C(=O)Nc1ccccc1-c1ccccc1 | 26.1 | –
29 | Cc1cc(C)c2c(Cn3ccnc3)cc(=O)oc2c1 | -8.7 | –
30 | CCOC(=O)C1CCN(C(=O)c2cc3cc(Cl)ccc3[nH]2)CC1 | 1.08 | –
31 | CN(C)C(=O)c1nc2ccc(Cl)cn2c1CNCc1cccc(OC(F)(F)F)c1 | -11.3 | –
32 | O=C(O)c1ccc(/C=C/c2nc3ccccc3c(=O)[nH]2)cc1 | 6.09 | –
33 | CN(C)S(=O)(=O)c1cccc(C(=O)N=C2N=C3C=CC(Cl)=CN3Cc3ccccc32)c1 | -3.39 | –
34 | CSc1nc(SCC(=O)O)c2c3c(sc2n1)COC(C)(C)C3 | 13.9 | –
35 | CC(=O)Nc1ccc(S(=O)(=O)NCC2(N3CCOCC3)CCCCC2)cc1 | 29.7 | –
36 | COc1cccc(CN(C)CC(=O)NCc2ccc(F)cc2)c1OC | -5.38 | –
37 | O=C(CCCn1nnnc1CN1CCOCC1)N1CCC(c2ccc(F)cc2)C1 (stereo not given) | -5.38 | –
38 | O=C(CN1C(=O)c2cccc([N+](=O)[O-])c2C1=O)NCc1ccccc1 | 22.6 | –
39 | O=C(O)CCCN1C(=O)/C(=C/C=C/c2ccco2)SC1=S | 3.23 | –
40 | CCOc1ccccc1CNC(=O)Cn1c(=O)oc2ccccc21 | – | 32.8 µM (active)
